Usually inhibition stands for the drop in the measured response relative to a control, in per cent.

These results are taken from ChEMBL document CHEMBL1961873, “Compounds: GSK PKIS; Assays: Nanosyn kinase panel” (2012).

Several values for one entry are separate records, joined by “and”; a condition that tells them apart may be missing. Equal entries are not always repeated.

Test [1] addresses Sphingosine kinase 1 (Homo sapiens) (UniProt Q9NYA1). To be noted: at 1 µM.
Test [2] addresses T1, Sphingosine kinase 2 (Homo sapiens) (UniProt Q9NRA0).
T1 sequence (whole entry): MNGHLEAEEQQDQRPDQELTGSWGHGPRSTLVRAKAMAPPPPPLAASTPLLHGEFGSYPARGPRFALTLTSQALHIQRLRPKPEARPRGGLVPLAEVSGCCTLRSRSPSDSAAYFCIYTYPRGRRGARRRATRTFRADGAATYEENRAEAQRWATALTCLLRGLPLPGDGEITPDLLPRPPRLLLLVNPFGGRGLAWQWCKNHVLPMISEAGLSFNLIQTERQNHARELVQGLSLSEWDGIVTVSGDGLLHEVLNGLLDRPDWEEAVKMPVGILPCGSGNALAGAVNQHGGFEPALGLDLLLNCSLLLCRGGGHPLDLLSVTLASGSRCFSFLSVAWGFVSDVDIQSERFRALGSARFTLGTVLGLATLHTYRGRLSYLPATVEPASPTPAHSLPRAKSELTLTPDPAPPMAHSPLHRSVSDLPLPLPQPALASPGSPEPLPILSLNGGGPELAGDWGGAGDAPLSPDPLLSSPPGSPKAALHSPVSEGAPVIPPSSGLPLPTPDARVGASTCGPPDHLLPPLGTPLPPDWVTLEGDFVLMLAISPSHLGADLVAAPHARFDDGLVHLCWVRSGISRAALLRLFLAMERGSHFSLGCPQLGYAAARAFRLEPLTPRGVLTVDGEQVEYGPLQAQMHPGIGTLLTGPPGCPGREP
Conditions: at 0.1 µM.

Test [3] deals with T1, Sphingosine kinase 2 (Homo sapiens). Conditions: at 1 µM.
In test [4] the target is Casein kinase II subunit alpha (Homo sapiens) (UniProt P68400). Conditions: at 0.1 µM.
Test [5] has the same target. Conditions: at 1 µM.
The target in test [6] is T2, Inhibitor of nuclear factor kappa-B kinase subunit alpha (Homo sapiens) (UniProt O15111).
T2 sequence (whole entry): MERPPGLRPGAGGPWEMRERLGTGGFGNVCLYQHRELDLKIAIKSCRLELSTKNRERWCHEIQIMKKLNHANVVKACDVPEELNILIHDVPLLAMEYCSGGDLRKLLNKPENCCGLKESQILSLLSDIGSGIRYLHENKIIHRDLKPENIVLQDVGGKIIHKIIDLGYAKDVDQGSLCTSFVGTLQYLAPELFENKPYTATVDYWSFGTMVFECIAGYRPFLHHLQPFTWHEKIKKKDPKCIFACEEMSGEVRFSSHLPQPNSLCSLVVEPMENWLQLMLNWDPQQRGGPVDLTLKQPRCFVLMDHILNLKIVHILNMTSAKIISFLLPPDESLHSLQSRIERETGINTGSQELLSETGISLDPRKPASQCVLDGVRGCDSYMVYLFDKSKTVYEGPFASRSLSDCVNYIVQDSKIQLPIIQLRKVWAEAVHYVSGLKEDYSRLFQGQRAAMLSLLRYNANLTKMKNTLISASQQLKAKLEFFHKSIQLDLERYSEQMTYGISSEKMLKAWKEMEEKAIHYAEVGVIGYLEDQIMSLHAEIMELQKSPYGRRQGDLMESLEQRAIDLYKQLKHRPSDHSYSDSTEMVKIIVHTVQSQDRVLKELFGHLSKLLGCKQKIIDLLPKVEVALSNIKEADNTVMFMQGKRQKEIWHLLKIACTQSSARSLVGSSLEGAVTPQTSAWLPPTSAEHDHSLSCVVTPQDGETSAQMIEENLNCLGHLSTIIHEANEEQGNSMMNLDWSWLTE
To be noted: at 0.1 µM.

Test [7] concerns the target T2, Inhibitor of nuclear factor kappa-B kinase subunit alpha (Homo sapiens). Conditions: at 1 µM.
For test [8], the target named is T3, Inhibitor of nuclear factor kappa-B kinase subunit beta (Homo sapiens) (UniProt O14920).
T3 sequence (whole entry): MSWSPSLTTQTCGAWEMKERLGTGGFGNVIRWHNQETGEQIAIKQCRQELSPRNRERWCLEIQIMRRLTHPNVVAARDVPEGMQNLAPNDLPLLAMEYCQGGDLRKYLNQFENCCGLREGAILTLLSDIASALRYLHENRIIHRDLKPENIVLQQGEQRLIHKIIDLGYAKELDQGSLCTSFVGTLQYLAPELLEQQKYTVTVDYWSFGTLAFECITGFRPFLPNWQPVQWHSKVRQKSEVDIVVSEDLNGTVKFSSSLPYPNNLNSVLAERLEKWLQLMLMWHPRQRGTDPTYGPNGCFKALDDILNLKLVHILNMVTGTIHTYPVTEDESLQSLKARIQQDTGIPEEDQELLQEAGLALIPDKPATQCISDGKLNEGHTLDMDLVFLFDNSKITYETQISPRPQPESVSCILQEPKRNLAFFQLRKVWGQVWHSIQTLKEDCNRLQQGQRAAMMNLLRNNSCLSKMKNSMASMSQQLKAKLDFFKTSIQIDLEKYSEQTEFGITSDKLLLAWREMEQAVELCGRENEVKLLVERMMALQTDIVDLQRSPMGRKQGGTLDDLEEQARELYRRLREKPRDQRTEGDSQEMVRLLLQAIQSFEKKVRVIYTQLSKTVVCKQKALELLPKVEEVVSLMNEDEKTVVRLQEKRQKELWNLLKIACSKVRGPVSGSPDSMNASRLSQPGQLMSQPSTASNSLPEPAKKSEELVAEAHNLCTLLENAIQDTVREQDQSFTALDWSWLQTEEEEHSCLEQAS
To be noted: at 0.1 µM.

The target of test [9] is T3, Inhibitor of nuclear factor kappa-B kinase subunit beta (Homo sapiens). Conditions: at 1 µM.
Test [10] deals with T4, Inhibitor of nuclear factor kappa-B kinase subunit epsilon (Homo sapiens) (UniProt Q14164).
T4 sequence (whole entry): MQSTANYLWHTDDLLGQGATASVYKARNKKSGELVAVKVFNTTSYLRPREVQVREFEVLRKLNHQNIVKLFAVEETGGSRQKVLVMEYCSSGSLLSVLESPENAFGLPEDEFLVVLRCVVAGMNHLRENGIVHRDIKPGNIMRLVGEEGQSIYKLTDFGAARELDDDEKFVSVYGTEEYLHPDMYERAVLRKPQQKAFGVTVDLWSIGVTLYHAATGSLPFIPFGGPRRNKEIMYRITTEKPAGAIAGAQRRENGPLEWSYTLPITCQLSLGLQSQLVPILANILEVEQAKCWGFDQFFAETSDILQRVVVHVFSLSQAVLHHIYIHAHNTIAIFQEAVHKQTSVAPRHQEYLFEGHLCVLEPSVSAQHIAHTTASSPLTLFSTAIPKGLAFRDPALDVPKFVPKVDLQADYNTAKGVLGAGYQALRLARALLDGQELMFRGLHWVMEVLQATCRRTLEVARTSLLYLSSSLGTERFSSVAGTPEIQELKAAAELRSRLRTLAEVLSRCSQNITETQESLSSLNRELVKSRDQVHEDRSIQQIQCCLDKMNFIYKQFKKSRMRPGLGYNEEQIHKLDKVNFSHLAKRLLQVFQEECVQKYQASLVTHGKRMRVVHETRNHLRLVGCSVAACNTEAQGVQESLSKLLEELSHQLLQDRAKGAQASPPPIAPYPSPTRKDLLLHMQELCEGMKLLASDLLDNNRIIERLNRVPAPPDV
Conditions: at 0.1 µM.

Test [11] concerns the target T4, Inhibitor of nuclear factor kappa-B kinase subunit epsilon (Homo sapiens). To be noted: at 1 µM.
Test [12] addresses T5, Serine/threonine-protein kinase Nek1 (Homo sapiens) (UniProt Q96PY6).
T5 sequence (whole entry): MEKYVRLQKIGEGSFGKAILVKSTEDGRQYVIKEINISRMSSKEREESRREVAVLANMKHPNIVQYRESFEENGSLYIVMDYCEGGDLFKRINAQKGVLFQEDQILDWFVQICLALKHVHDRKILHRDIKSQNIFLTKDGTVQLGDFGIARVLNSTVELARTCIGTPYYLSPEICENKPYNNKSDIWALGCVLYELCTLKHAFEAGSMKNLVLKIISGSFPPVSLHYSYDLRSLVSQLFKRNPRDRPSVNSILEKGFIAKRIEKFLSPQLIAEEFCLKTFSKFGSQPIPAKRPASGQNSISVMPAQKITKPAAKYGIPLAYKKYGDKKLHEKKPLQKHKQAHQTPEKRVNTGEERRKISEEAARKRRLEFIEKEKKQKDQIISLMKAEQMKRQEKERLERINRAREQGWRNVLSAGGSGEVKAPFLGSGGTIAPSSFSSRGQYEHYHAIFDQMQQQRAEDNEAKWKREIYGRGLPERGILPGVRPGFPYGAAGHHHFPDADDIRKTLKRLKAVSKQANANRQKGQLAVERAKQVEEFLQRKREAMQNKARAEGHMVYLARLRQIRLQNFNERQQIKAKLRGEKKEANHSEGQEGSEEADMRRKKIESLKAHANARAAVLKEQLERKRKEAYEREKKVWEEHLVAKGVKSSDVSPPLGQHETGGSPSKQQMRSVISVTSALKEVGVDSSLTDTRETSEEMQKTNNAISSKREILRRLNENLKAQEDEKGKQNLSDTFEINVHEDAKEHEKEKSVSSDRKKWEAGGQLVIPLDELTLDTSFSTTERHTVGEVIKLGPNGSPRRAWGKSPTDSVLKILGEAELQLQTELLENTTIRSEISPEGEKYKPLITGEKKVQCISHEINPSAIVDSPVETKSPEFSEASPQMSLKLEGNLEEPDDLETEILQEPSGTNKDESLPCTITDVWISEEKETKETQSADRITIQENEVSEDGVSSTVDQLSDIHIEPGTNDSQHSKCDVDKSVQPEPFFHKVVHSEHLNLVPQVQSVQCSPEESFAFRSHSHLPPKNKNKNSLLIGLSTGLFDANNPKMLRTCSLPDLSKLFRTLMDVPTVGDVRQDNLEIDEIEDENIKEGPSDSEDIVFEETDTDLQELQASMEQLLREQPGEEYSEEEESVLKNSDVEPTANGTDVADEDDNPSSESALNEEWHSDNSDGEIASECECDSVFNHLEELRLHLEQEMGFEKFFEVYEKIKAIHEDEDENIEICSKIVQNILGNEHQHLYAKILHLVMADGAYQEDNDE
Conditions: at 0.1 µM.

The target in test [13] is T5, Serine/threonine-protein kinase Nek1 (Homo sapiens). To be noted: at 1 µM.
In test [14] the target is T6, Serine/threonine-protein kinase Nek2 (Homo sapiens) (UniProt P51955).
T6 sequence (whole entry): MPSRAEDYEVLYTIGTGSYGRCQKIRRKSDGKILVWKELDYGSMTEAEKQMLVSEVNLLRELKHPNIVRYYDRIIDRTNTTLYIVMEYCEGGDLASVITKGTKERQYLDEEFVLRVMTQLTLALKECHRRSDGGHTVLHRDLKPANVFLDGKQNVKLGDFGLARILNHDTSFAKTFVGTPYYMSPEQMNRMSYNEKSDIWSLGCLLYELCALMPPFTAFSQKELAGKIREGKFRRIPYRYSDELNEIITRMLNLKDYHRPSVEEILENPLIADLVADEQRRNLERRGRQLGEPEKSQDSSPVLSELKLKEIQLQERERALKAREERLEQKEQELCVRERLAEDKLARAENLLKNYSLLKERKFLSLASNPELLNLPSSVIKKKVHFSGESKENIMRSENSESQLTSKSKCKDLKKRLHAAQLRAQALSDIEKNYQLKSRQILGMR
To be noted: at 0.1 µM.

The target in test [15] is T6, Serine/threonine-protein kinase Nek2 (Homo sapiens). To be noted: at 1 µM.
The target of test [16] is Serine/threonine-protein kinase Nek6 (Homo sapiens) (UniProt Q9HC98). To be noted: at 0.1 µM.
The target is the same in test [17]. To be noted: at 1 µM.
The target of test [18] is Serine/threonine-protein kinase Nek7 (Homo sapiens) (UniProt Q8TDX7). To be noted: at 0.1 µM.
Test [19] has the same target. Conditions: at 1 µM.
Test [20] deals with T7, Serine/threonine-protein kinase Nek9 (Homo sapiens) (UniProt Q8TD19).
T7 sequence (whole entry): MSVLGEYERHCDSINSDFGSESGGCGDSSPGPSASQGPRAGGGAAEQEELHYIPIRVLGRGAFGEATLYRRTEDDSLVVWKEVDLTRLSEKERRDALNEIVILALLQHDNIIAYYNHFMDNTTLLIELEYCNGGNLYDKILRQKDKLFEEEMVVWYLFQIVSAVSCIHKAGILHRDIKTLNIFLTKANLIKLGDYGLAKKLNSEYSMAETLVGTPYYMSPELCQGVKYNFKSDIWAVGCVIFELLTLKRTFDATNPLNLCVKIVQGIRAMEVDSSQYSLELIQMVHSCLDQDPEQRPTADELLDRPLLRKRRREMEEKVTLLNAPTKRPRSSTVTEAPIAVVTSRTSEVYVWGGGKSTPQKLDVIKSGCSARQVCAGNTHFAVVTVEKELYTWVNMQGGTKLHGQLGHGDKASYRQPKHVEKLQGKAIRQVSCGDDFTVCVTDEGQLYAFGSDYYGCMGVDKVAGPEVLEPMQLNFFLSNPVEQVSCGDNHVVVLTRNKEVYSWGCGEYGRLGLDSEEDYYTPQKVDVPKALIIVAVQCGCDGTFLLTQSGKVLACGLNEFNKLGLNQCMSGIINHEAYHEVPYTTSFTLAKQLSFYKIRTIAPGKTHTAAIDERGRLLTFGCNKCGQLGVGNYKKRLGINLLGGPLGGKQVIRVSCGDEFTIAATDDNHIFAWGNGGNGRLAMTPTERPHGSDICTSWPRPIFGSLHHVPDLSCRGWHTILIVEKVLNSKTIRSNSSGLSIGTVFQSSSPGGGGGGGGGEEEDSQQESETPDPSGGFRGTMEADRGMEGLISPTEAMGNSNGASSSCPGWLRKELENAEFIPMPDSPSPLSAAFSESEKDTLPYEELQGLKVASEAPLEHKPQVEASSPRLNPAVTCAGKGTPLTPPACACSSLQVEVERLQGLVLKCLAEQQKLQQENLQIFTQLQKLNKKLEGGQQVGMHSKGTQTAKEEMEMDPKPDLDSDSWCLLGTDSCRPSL
To be noted: at 0.1 µM.

Chain of Casein kinase II subunit alpha (Homo sapiens) (P68400 whole entry, looked up): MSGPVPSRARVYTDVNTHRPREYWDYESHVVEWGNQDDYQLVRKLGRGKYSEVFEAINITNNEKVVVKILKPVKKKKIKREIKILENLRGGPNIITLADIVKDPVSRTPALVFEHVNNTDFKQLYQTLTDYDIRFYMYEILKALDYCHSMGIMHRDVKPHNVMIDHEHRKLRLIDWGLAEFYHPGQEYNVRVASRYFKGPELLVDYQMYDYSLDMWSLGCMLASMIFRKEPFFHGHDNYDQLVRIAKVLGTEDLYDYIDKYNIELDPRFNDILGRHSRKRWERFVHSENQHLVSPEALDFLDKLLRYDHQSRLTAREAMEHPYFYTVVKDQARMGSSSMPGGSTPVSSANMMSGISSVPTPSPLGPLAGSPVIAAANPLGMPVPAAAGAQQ
Chain of Serine/threonine-protein kinase Nek7 (Homo sapiens) (Q8TDX7 whole entry, looked up): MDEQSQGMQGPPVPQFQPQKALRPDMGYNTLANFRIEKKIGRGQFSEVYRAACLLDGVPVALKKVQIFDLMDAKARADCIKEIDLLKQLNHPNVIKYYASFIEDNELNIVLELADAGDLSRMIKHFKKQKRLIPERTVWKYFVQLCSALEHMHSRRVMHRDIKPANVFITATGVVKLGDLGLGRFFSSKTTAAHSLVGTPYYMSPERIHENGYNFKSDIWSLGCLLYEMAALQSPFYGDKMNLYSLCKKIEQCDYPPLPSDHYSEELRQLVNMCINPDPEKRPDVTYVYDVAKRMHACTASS
Chain of Serine/threonine-protein kinase Nek6 (Homo sapiens) (Q9HC98 whole entry): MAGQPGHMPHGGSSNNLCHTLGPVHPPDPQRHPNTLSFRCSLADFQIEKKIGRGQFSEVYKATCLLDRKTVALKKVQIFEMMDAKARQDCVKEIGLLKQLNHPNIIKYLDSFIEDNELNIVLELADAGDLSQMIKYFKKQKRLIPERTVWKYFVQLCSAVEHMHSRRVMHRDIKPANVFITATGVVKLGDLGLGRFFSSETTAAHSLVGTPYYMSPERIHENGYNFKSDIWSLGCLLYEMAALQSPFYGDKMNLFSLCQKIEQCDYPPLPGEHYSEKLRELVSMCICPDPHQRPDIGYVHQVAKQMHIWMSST
Chain of Sphingosine kinase 1 (Homo sapiens) (Q9NYA1 whole entry): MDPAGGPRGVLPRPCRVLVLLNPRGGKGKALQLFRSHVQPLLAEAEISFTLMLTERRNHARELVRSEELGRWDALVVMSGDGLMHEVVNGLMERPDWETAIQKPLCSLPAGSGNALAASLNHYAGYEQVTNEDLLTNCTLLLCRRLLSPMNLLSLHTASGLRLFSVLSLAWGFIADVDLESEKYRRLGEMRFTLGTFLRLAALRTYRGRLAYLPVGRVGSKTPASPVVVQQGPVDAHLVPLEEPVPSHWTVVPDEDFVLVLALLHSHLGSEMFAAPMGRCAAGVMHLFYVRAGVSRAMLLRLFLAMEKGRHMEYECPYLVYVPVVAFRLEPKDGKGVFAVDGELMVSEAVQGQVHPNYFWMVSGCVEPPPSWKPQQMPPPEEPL

As to `Nc1ncnc2occ(-c3ccc(NC(=O)Nc4cc(C(F)(F)F)ccc4F)cc3)c12`, the inhibition in test [1] was -0.65% and 1.59%; in test [2] it was -1.33% and 0%; in test [3], 11.6% and 0%; in test [4], 2.39% and -3.9%; in test [5], 6.35% and 0.16%; in test [6], 5.79% and 7.04%. The inhibition in test [7] is 6.73% and 11.3%; in test [8] it was 1.45% and -2.16%; in test [9] it was 2.13% and 1.62%; in test [10], 1.57% and 0.44%; in test [11], 11.5% and 1.35%; in test [12], 4.57% and -0.38%. Further, the inhibition in test [13] is 34.7% and 18.1%; in [14] it was 1.72% and -2.9%; in [15] it was -2.44% and -3.79%; in test [16] it was 2.68% and -0.01%; in [17], -0.68% and -1.16%; in test [18], 2.87% and -5.06%. Further, the inhibition in test [19] was -8.19% and -5.1%; in test [20], 5.05% and 5.01%.
